The text below walks through data of PubChem BioAssay.

The source made the active and inactive calls. Unless noted, how the calls were made is not given here.

The nature of assay [1]: compounds binding Alexa647 anti-His antibody – biochemical, small-molecule microarray, 635 nm fluorescence, artefact control for SMM control protein annotation, primary screen (AID 1128).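 Further: score merges feature fluorescence with signal-to-noise for each printed compound spot.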 The conditions noted are these: higher = more signal.
Assay [2] deals with Human papillomavirus type 1a E7 protein (residues 1-88). In words: HPV1a E7 small-molecule binders, primary screen, biochemical, small-molecule microarray, residues 1-88, 635 nm (AID 1129). The conditions noted are these: small-molecule microarray binding, fluorescence 635 nm; higher = more signal.
Assay [3] concerns the target Focal adhesion kinase 1 (Homo sapiens) (UniProt Q05397). Description: PTK2 protein binding on printed compound slides – biochemical, small-molecule microarray, 635/667 nm fluorescence, BSA, DTT, primary screen (AID 1130).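 Further: composite of spot emission at 667 nm and signal to noise over triplicate slides.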 The conditions noted are these: 635 nm fluorescence, higher = more signal.
Assay [4] has as its system Fibrinogen (Alexa647-labelled). In words: Alexa647-fibrinogen binding to printed small molecules – biochemical, small-molecule microarray, 635/667 nm fluorescence, artefact control for SMM control-protein annotation, profiling panel (AID 1131).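 Further: z-score merges 667 nm fluorescence with per-spot signal-to-noise over triplicate slides.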 The conditions noted are these: fibrinogen-A647 binding fluorescence, higher = more signal.
Assay [5] deals with Follistatin (Homo sapiens) (UniProt P19883). In words: FST protein binding to printed compounds – biochemical, small-molecule microarray, 635/667 nm fluorescence, primary screen (AID 1132). The note with it: 635 nm fluorescence, higher = more signal.
Assay [6] has as its target Fibroblast growth factor 2 (Homo sapiens) (UniProt P09038). Description: basic fibroblast growth factor binding to printed compounds – biochemical, small-molecule microarray, 635/667 nm fluorescence, primary screen (AID 1133). The conditions noted are these: FGF2, fluorescence 635/667, higher = more signal.
Assay [7] can be described thus: JC-1 mitochondrial potential readout, lung cancer cells – cell-based, A549, JC-1 fluorescence, basal, 24 h, 100 nL, profiling panel (AID 1138).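 Further: A549 lung adenocarcinoma cells under basal conditions with no added stimulus; test concentration not given here.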 The note with it: higher = more signal.
The subject of assay [8] is Lefty1. In words: Lefty1 protein binding to printed compounds – biochemical, small-molecule microarray, 635/667 nm fluorescence, primary screen (AID 1139). The note with it: fluorescence 635/667, higher = more signal.
The test system of assay [9] is wheat germ agglutinin (Triticum aestivum), Alexa647-labelled. In words: Alexa647-WGA lectin binding to printed small molecules – biochemical, small-molecule microarray, 635/667 nm fluorescence, artefact control for SMM control-protein annotation, profiling panel (AID 1140).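 Further: score merges 667 nm feature emission with signal to noise over triplicate slides.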 The note with it: WGA-A647 binding, 635 nm fluorescence, higher = more signal.
In assay [10] the target is Luciferin 4-monooxygenase (Photinus pyralis) (UniProt P08659). Description: inhibition of purified Photinus pyralis luciferase – biochemical, luminescence, purified enzyme, 2006 set, primary screen (AID 1141).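 Further: cell-free assay with purified firefly luciferase at 100 ng per well in PBS; test concentration not given here.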 The conditions noted are these: purified firefly luciferase, SteadyGlo luminescence, 30 min; higher = more signal, called active from +8 up or from −8 down.
In assay [11] the test system is Wnt5a (protein binding on small-molecule microarray). In words: small molecules binding Wnt5a protein – biophysical, small-molecule microarray, 635/667 nm fluorescence, primary screen (AID 1142).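 Further: fluorescence read at 667 nm with signal to noise per printed feature.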 The note with it: 635 nm fluorescence, higher = more signal.
The nature of assay [12]: ATP-based viability of Huh7 replicon cells – cell-based, CellTiter-Glo luminescence, basal, 48 h, cytotoxicity control for HCV replication inhibitor project, primary screen (AID 1143).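 Further: Huh7 hepatoma cells carrying a hepatitis C replication reporter with no stimulus; test concentration not given here.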 The conditions noted are these: higher = more signal, called active from +8 up or from −8 down.
A short description of assay [13]: Pseudomonas biofilm growth suppression – PAO1 strain, BacTiter-Glo luminescence, LB-PBS, primary screen (AID 1144). The conditions noted are these: P. aeruginosa PAO1 biofilm, 12 h, higher = more signal.
The nature of assay [14]: basal CRE-LacZ reporter activity in PC12 – cell-based, unstimulated, primary screen (AID 1145). The conditions noted are these: no forskolin, luminescence, 4.5 h, higher = more signal, called active from +8 up or from −8 down.
The nature of assay [15]: forskolin-driven CRE-LacZ activity in PC12 – cell-based, CRE-LacZ reporter, forskolin-stimulated, primary screen (AID 1146).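 Further: PC12 cells with 6xCRE LacZ reporter stimulated by forskolin 10 µM; beta-galactosidase reporter signal reflecting CREB driven transcription.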 The conditions noted are these: luminescence, 4.5 h, higher = more signal, called active from +8 up or from −8 down.
In assay [16] the target is Streptavidin (Streptomyces avidinii) (UniProt P22629). In words: compounds binding control protein streptavidin – biophysical, small-molecule microarray, 635/667 nm fluorescence, artefact control for SMM compound annotation, primary screen (AID 1147).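 Further: signal reflects streptavidin binding to arrayed compounds as a control protein.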 The conditions noted are these: higher = more signal.
Assay [17] is described as follows: probe aInhba binding on compound microarray – biochemical, small-molecule microarray, 635/667 nm fluorescence, primary screen (AID 1148).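 Further: score merges 667nm spot fluorescence with signal-to-noise for antibody binding to printed compounds.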 The note with it: higher = more signal.
Assay [18] concerns the target Torsin-1A (Homo sapiens) (UniProt O14656). Description: TOR1A wild-type binding on microarray – cell lysate, small-molecule microarray, lysate, 635/667 nm, primary screen (AID 1149). The conditions noted are these: COS7 hTOR1A-WT lysate, 635 nm fluorescence, higher = more signal.
Assay [19] shares this target. In words: torsin A mutant lysate binding on microarrays – cell lysate, small-molecule microarray, COS7 lysate, 635/667 nm fluorescence, primary screen (AID 1150).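 Further: score pools 667 nm emission and signal to noise measuring lysate protein binding.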 The note with it: COS7 hTOR1A mutant lysate, 635 nm fluorescence, higher = more signal.
The subject of assay [20] is Sonic hedgehog protein (Shh). Description: Sonic hedgehog microarray binding compounds – biochemical, small-molecule microarray, 635/667 nm fluorescence, primary screen (AID 1151).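 Further: Shh protein binding to compounds spotted on small-molecule microarray slides; score combines spot fluorescence intensity with signal-to-noise across triplicate slides.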 The note with it: 635 nm fluorescence, higher = more signal.

Torsin-1A (Homo sapiens), sequence (O14656 whole entry, looked up): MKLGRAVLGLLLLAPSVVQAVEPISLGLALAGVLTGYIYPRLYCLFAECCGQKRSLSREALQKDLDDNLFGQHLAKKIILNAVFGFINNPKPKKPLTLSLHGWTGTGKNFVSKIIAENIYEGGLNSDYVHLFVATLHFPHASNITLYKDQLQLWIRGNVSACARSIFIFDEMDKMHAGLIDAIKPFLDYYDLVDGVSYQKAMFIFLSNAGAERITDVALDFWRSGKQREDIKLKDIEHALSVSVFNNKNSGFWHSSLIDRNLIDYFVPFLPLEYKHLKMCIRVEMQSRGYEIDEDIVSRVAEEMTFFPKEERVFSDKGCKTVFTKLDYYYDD
Fibroblast growth factor 2 (Homo sapiens), sequence (P09038 whole entry, looked up): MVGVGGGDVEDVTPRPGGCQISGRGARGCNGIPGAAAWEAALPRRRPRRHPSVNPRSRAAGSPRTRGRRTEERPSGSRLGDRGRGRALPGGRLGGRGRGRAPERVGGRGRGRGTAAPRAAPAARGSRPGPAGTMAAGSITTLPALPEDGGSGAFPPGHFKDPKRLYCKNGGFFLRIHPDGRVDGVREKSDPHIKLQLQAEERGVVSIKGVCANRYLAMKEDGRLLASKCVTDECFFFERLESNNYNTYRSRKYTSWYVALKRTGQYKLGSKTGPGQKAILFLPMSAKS
Follistatin (Homo sapiens), sequence (P19883 whole entry, looked up): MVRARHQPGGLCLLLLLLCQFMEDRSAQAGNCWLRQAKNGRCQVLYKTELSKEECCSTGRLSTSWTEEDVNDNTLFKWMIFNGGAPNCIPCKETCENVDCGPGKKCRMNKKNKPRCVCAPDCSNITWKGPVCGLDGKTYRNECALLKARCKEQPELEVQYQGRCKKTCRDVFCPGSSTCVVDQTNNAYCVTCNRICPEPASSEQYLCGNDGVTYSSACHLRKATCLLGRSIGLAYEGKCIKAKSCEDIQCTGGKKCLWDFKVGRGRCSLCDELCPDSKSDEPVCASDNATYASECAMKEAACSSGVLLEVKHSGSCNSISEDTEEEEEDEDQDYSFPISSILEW
Focal adhesion kinase 1 (Homo sapiens), sequence (Q05397 whole entry, looked up): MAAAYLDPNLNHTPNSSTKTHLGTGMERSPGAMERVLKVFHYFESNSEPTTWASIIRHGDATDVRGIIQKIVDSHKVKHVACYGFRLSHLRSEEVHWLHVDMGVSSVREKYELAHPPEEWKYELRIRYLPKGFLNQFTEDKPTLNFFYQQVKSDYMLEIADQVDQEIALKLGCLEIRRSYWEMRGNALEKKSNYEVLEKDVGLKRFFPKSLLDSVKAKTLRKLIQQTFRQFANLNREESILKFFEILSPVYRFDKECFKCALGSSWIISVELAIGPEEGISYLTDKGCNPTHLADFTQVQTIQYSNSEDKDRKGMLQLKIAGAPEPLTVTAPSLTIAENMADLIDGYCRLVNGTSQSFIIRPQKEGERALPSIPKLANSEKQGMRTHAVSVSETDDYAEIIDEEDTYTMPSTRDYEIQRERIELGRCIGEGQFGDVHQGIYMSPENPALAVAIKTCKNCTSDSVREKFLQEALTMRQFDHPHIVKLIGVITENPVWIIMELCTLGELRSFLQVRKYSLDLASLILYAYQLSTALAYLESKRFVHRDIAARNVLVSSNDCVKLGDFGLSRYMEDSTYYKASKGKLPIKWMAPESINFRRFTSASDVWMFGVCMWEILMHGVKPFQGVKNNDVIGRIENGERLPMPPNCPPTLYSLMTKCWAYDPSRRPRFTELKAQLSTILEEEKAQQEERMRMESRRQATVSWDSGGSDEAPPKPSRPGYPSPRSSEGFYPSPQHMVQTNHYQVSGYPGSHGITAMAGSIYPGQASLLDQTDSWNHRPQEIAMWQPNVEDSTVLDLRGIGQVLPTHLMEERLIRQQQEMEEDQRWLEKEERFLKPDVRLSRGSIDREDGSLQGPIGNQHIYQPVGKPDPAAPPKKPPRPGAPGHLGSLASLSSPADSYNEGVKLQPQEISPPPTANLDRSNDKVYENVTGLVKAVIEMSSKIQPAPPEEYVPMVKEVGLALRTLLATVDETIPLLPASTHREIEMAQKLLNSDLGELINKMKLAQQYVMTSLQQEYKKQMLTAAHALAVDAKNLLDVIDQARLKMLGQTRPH
Streptavidin (Streptomyces avidinii), sequence (P22629 whole entry, looked up): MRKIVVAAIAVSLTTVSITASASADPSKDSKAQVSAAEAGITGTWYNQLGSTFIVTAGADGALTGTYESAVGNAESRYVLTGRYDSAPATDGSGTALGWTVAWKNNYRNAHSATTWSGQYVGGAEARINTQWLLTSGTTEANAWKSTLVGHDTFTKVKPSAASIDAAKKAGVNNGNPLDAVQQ
Luciferin 4-monooxygenase (Photinus pyralis), sequence (P08659 whole entry, looked up): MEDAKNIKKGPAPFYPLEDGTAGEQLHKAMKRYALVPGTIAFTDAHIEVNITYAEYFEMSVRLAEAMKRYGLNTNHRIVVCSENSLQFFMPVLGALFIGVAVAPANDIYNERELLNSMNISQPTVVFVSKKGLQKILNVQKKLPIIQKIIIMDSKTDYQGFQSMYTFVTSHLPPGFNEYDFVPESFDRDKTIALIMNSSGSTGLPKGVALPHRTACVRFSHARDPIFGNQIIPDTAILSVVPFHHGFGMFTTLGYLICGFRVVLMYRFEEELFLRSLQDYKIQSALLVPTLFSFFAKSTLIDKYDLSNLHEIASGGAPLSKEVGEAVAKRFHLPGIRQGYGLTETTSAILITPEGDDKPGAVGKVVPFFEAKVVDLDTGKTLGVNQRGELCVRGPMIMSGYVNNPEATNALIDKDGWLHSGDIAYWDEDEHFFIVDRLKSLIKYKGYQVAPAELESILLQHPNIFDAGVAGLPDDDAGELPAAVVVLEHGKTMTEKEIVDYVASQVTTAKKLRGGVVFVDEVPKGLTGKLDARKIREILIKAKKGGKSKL

`CO[C@H](C1CCCCC1)[C@H](C)C=CCC(=O)OCCCc1ccccc1`: the composite z-score in [1] was 3.29; in assay [2] it was -1.15; in [3], 0.114; in assay [4], -0.938; in [5] it was 0.351; in assay [6] it was 0.541. The composite z-score in assay [8] was 0.0696; in [9], -0.464; in assay [11], -0.125; in assay [16], 0.203; in assay [17], -0.416; in assay [18], 0.113. The figures for the composite z-score in assay [19] and in assay [20] were 0.171 and -0.057, respectively. Also, the z-score was -0.00988 in [7]; -1.02 (inactive) in assay [10]; 0.419 (inactive) in [12]; -0.294 (inactive) in assay [13]; 0.248 (inactive) in assay [14]; -0.468 (inactive) in assay [15].
Turning to `O=C1OCCC=C1C(O)CCc1ccccc1` (stereo not given), the composite z-score is -0.139 in assay [1]; 0.638 in assay [2]; -0.226 in [3]; 0.913 in assay [4]; 0.347 in [5]; 0.332 in [6]. Also, the composite z-score in assay [8] is 0.299; in assay [9], 0.412; in assay [11], 0.0626; in [16], 0.992; in [17] it was -0.0562; in assay [18] it was -0.0693. Also, the composite z-score in assay [19] was 0.0478; in assay [20] it was 0.316. The z-score in assay [7] was -0.602; in assay [10], 0.151 (inactive); in assay [12] it was 0.104 (inactive); in assay [13], 1.15 (inactive); in assay [14], 0.196 (inactive); in assay [15], 0.571 (inactive).
`CC(C)=CCCC(C)=CCON=C1C[C@@H](O)[C@@H](O)[C@@H]2[C@@H]3C(=O)N(C(C)(C)C)C(=O)[C@@H]3CC[C@H]12`: the composite z-score was -0.119 in [1]; 0.635 in assay [2]; -0.0868 in assay [3]; 0.199 in [4]; 0.329 in [5]; 0.248 in [6]. Further, the composite z-score was 0.536 in assay [8]; -0.849 in [9]; 0.158 in assay [11]; 0.0957 in assay [16]; 0.0442 in assay [17]; 0.366 in assay [18]. Besides, the composite z-score in assay [19] amounted to 0.987; in assay [20], 0.435. Further, the z-score in [7] was -0.0133; in assay [10], 0.0533 (inactive); in assay [12] it was 0.232 (inactive); in assay [13] it was -0.625 (inactive); in assay [14], 0.7 (inactive); in assay [15], 0.871 (inactive).
With `O=C1CCCC=C1C(O)CCOC(c1ccccc1)(c1ccccc1)c1ccccc1` (stereo not given), the composite z-score was -0.545 in assay [1]; -0.228 in [2]; -0.0057 in assay [3]; -0.302 in assay [4]; 0.0573 in assay [5]; 0.058 in [6]. Moreover, the composite z-score is 0.458 in assay [8]; -0.129 in [9]; -0.263 in assay [11]; -0.328 in [16]; -0.128 in assay [17]; -0.981 in assay [18]. The composite z-score in assay [19] is -0.0854; in assay [20], 0.489. Moreover, the z-score in [7] is -0.228; in assay [10] it was -0.395 (inactive); in [12], -1.32 (inactive); in [13] it was 1.33 (inactive); in assay [14], -0.344 (inactive); in [15], 1.57 (inactive).
As for `Cc1ccc(S(=O)(=O)NC(CCc2ccccc2)CC(=O)C(C)(C)C)cc1` (stereo not given), the composite z-score in assay [1] stood at 0.569; in assay [2] it was 0.7; in assay [3], 0.0786; in assay [4], 0.821; in [5], 0.615; in assay [6] it was 0.939. The composite z-score in assay [8] was 0.625; in [9] it was 0.693; in [11], 0.375; in assay [16] it was 0.191; in assay [17], -0.0986; in assay [18], 0.511. For the same compound, the figures for the composite z-score in assay [19] and in [20] were 0.0204 and 0.71, respectively. Moreover, the z-score was -0.124 in assay [7]; 0.74 (inactive) in assay [10]; -0.482 (inactive) in assay [12]; 1.1 (inactive) in assay [13]; 0.2 (inactive) in assay [14]; -0.37 (inactive) in assay [15].
